Assay in all cases: yeast three-hybrid, YBZ-1, SC-Leu-His + 0.5 mM 3-AT, 4 days
What all share (conditions): tags: N-Gal4 AD-HA kept; label: inside an RPR1-promoter hybrid RNA with tandem MS2 sites; ssRNA

The target of assay [1] is T1, PUM1 PUF domain R6-RFA (Homo sapiens, UniProt Q14671 828-1176, N1043R;Y1044F;Q1047A).
T1 sequence: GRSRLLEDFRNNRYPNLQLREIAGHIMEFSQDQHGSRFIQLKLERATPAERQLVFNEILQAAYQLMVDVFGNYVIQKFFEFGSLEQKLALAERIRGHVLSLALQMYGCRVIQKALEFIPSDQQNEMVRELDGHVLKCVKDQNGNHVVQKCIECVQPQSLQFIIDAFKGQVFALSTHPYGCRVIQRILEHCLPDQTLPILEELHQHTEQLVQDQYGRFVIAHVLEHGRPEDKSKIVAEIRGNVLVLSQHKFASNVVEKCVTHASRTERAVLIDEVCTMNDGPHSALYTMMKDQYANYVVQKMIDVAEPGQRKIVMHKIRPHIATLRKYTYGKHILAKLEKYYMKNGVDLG
In short, it runs like this: (§1)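 A centromeric plasmid in strain YBZ-1 co-expressed Pumilio-1 PUF domain libraries, randomized at the three base-contacting residues of each repeat, with matching RNA elements; the strain carries a LexA–MS2 coat fusion and a HIS3 reporter. After four days on SC-Leu (input) or SC-Leu-His + 0.5 mM 3-AT (selection), the repeat regions were PCR-amplified and Illumina-sequenced. The interaction score is the log change in variant frequency from input to selection, using log2 and a pseudocount of 1 where absent.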

Assay [2] deals with PUM1 PUF domain R5-FHC (Homo sapiens, UniProt Q14671 828-1176, C1007F;R1008H;Q1011C). In short, it runs like this:
as §1

For assay [3], the target named is PUM1 PUF domain R1-KSV (Homo sapiens, UniProt Q14671 828-1176, S863K;R864S;Q867V). In short, it runs like this:
as §1

Assay [4] addresses PUM1 PUF domain R3-MYH (Homo sapiens, UniProt Q14671 828-1176, C935M;R936Y;Q939H). In a few lines:
as §1

Assay [5] has as its target PUM1 PUF domain R8-VWR (Homo sapiens, UniProt Q14671 828-1176, N1122V;Y1123W;Q1126R). In a few lines: as §1
For assay [6], the target named is PUM1 PUF domain R3-VWP (Homo sapiens, UniProt Q14671 828-1176, C935V;R936W;Q939P). In a few lines:
as §1

Assay [7] has as its target PUM1 PUF domain R2-NRW (Homo sapiens, UniProt Q14671 828-1176, Y900R;Q903W). In short, it runs like this:
as §1

Assay [8] concerns the target PUM1 PUF domain R7-KFW (Homo sapiens, UniProt Q14671 828-1176, S1079K;N1080F;E1083W). In a few lines:
as §1

Assay [9] concerns the target PUM1 PUF domain R4-DWV (Homo sapiens, UniProt Q14671 828-1176, N971D;H972W;Q975V). In a few lines: as §1
The target in assay [10] is PUM1 PUF domain R8-IFM (Homo sapiens, UniProt Q14671 828-1176, N1122I;Y1123F;Q1126M). In short, it runs like this: as §1

For the sequence “GGCUAGAACUAGUGGAUCCCCCGGCGCCCGGCGGCUCGAGCCCGGGUAAGUGAAAAUAGUCUGCAUGCCGCCGGGCGCCAUGCCUGCAGGUCGACUCUAGAAAACAUG”, in [1], the binding signal was 1.03 log2 enrichment (interaction score).

Consider “GGCUAGAACUAGUGGAUCCCCCGGCGCCCGGCGGCUCGAGCCCGGGUAAGUGUGAAUAGUCUGCAUGCCGCCGGGCGCCAUGCCUGCAGGUCGACUCUAGAAAACAUG”, for which the binding signal in assay [2] is 3.55 log2 enrichment (interaction score).

Regarding “GGCUAGAACUAGUGGAUCCCCCGGCGCCCGGCGGCUCGAGCCCGGGUAAGUGUAAAUUGUCUGCAUGCCGCCGGGCGCCAUGCCUGCAGGUCGACUCUAGAAAACAUG”, in assay [3], the binding signal was 2.75 log2 enrichment (interaction score).

Consider “GGCUAGAACUAGUGGAUCCCCCGGCGCCCGGCGGCUCGAGCCCGGGUAAGUGUAAAUGGUCUGCAUGCCGCCGGGCGCCAUGCCUGCAGGUCGACUCUAGAAAACAUG”, for which the binding signal in assay [3] was 1.55 log2 enrichment (interaction score).

As for “GGCUAGAACUAGUGGAUCCCCCGGCGCCCGGCGGCUCGAGCCCGGGUAAGUGUAAAUAGUCUGCAUGCCGCCGGGCGCCAUGCCUGCAGGUCGACUCUAGAAAACAUG”, the binding signal in assay [4] was 3.93 log2 enrichment (interaction score); in assay [5] it was 4.37 log2 enrichment (interaction score); in [6], 7.08 log2 enrichment (interaction score); in assay [7], 6.69 log2 enrichment (interaction score); in [1], 4.04 log2 enrichment (interaction score).

“GGCUAGAACUAGUGGAUCCCCCGGCGCCCGGCGGCUCGAGCCCGGGUAAGUGUAAUUAGUCUGCAUGCCGCCGGGCGCCAUGCCUGCAGGUCGACUCUAGAAAACAUG”: the binding signal in assay [6] is 3.12 log2 enrichment (interaction score).

Regarding “GGCUAGAACUAGUGGAUCCCCCGGCGCCCGGCGGCUCGAGCCCGGGUAAGUCUAAAUAGUCUGCAUGCCGCCGGGCGCCAUGCCUGCAGGUCGACUCUAGAAAACAUG”, the binding signal in assay [8] was 3.75 log2 enrichment (interaction score).

With “GGCUAGAACUAGUGGAUCCCCCGGCGCCCGGCGGCUCGAGCCCGGGUAAGUGUAUAUAGUCUGCAUGCCGCCGGGCGCCAUGCCUGCAGGUCGACUCUAGAAAACAUG”, in assay [9], the binding signal is 6.48 log2 enrichment (interaction score).

For the sequence “GGCUAGAACUAGUGGAUCCCCCGGCGCCCGGCGGCUCGAGCCCGGGUAAGUGUUAAUAGUCUGCAUGCCGCCGGGCGCCAUGCCUGCAGGUCGACUCUAGAAAACAUG”, in assay [2], the binding signal is 4.26 log2 enrichment (interaction score).

Consider “GGCUAGAACUAGUGGAUCCCCCGGCGCCCGGCGGCUCGAGCCCGGGUAAGCGUAAAUAGUCUGCAUGCCGCCGGGCGCCAUGCCUGCAGGUCGACUCUAGAAAACAUG”, for which the values for the binding signal in assay [10] and in [5] were 2.25 log2 enrichment (interaction score) and 4.44 log2 enrichment (interaction score), respectively.

The record behind these values is paper PMC8384837, “Expanding the binding specificity for RNA recognition by a PUF domain”.
